# Laboratory results published in PubChem BioAssay (Tox21).
# Several values for one entry are separate records, joined by “and”; a condition that tells them apart may be missing. Equal entries are not always repeated. Results filed as inconclusive are left out. Entries that show only a call come without a potency. Some compounds were tested as several samples or in several runs, with calls that do not always agree. Activity calls are given as the source filed them. Calls follow the shape of the dose curve; as a rule, active = well fitted curve in the direction sought with a large enough effect in the repeat runs; inconclusive = weak or mixed curves; inactive = no such curve, though single readings can be large; an effect the other way counts as inactive or inconclusive.
# How the values were obtained:
# [1] = Human pregnane X receptor (PXR) small molecule agonists, qHTS cell viability counter screen (AID 1346977); also: nearly all actives have a fitted effect of over 50% in size; also: potency is read from the fitted curve at half-maximal effect
# Procedure, shortened: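 PXR-Luc HepG2, 2,000 cells/well, 5% charcoal-stripped FBS; 5hr settle; cpd 24hr, 37C/5% CO2; CellTiter-Fluor at 23hr, read 1hr later (fluorescence).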
# [2] = Caspase-3/7 induction in HepG2 cells by small molecules, qHTS assay (AID 1346978); also: nearly all actives have a fitted effect of over 15% in size
# Procedure, shortened: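 Wild-type HepG2 cells (2,000/well) were settled 5 h at 37 C, 5% CO2, then exposed to compounds in DMSO for 17 h. Caspase-3/7 activity was read by luminescence 30 min after adding Caspase-Glo 3/7 reagent at room temperature.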
# [3] = Caspase-3/7 induction in CHO-K1 cells by small molecules, qHTS cell viability counter screen (AID 1346979); also: nearly all actives have a fitted effect of over 35% in size; also: potency is read from the fitted curve at half-maximal effect
# Procedure, shortened: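 Cells (CHO-K1, wild type) are plated at 1,500 per well and incubated 5hr. Test compounds in DMSO are then pinned in, followed by 16hr at 37C and 5% CO2. Viability is read by CellTiter-Fluor fluorescence after 1hr.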
# [4] = Caspase-3/7 induction in CHO-K1 cells by small molecules, qHTS assay (AID 1346980); also: nearly all actives have a fitted effect of over 15% in size
# Procedure, shortened: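 Wild-type cells were seeded at 1,500 per well and settled 5 hr at 37 C, 5% CO2, then exposed to DMSO-dissolved compounds for 17 hr. Caspase-Glo 3/7 reagent was added, and luminescence was read after 30min at room temperature.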
# [5] = Caspase-3/7 induction in HepG2 cells by small molecules, qHTS cell viability counter screen (AID 1346981); also: series mostly up to about 92 µM; nearly all actives have a fitted effect of over 30% in size
# Procedure, shortened: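 HepG2, WT, 2,000 cells/well; 5 hr pre-incubation 37 C/5% CO2; compound pin-transferred from DMSO; 16 hr exposure; CellTiter-Fluor, 1 hr; fluorescence read.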
# [6] = biological target: Nuclear receptor subfamily 1 group I member 2 (Homo sapiens) (UniProt O75469); assay: Human pregnane X receptor (PXR) small molecule agonists, qHTS assay (AID 1346982); also: nearly all actives have a fitted effect of over 35% in size; also: potency is read from the fitted curve at half-maximal effect
# Chain of Nuclear receptor subfamily 1 group I member 2 (Homo sapiens) (O75469 whole entry, looked up): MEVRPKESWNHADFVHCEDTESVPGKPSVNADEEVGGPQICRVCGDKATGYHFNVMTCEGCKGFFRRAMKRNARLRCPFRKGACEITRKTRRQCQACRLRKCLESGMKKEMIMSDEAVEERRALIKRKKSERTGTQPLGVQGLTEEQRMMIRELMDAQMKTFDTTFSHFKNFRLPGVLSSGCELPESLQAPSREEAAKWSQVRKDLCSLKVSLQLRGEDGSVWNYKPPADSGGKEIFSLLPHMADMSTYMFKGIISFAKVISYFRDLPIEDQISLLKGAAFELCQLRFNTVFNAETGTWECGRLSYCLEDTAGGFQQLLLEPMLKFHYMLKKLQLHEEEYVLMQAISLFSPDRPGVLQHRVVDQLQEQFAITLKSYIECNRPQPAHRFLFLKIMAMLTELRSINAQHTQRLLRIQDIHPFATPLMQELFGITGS
# Procedure, shortened: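 Luciferase signal from ONE-Glo (30 min, room temperature) measured activation of hPXR-driven CYP3A4 reporter expression in PXR-Luc HepG2 cells treated with compounds for 24 hr at 37 C.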
# [7] = biological target: Cytochrome P450 2D6 (Homo sapiens) (UniProt P10635); assay: Cytochrome P450 Family 2 Subfamily D Member 6 (CYP2D6) small molecule antagonists: luciferase reporter qHTS assay (AID 1671196); also: nearly all actives have a fitted effect of over 50% in size; also: potency is read from the fitted curve at half-maximal effect
# Chain of Cytochrome P450 2D6 (Homo sapiens) (P10635 whole entry, looked up): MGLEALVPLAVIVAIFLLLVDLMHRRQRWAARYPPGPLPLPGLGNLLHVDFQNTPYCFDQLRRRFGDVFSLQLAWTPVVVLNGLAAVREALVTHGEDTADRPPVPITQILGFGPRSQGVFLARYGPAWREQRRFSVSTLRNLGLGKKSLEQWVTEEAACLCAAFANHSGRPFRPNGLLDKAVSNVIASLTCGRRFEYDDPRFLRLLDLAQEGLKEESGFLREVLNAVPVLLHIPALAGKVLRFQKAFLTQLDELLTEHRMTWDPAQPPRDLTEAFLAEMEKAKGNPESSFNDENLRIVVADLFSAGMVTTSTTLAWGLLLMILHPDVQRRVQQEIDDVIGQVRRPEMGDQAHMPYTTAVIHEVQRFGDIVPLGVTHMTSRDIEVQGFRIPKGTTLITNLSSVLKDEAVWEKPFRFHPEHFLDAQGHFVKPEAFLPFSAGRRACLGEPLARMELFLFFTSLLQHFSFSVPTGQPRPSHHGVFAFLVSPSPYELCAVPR
# Procedure, shortened: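 Read-out is luminescence from luciferin formed by CYP2D6 turnover of a proluciferin substrate, recorded as relative luminescence units. Reactions ran 1 h at room temperature after NADPH regeneration solution was added.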
# [8] = biological target: Cytochrome P450 2C19 (Homo sapiens) (UniProt P33261); assay: Cytochrome P450 Family 2 Subfamily C Member 19 (CYP2C19) small molecule antagonists: luciferase reporter qHTS assay (AID 1671197); also: nearly all actives have a fitted effect of over 65% in size; also: potency is read from the fitted curve at half-maximal effect
# Chain of Cytochrome P450 2C19 (Homo sapiens) (P33261 whole entry, looked up): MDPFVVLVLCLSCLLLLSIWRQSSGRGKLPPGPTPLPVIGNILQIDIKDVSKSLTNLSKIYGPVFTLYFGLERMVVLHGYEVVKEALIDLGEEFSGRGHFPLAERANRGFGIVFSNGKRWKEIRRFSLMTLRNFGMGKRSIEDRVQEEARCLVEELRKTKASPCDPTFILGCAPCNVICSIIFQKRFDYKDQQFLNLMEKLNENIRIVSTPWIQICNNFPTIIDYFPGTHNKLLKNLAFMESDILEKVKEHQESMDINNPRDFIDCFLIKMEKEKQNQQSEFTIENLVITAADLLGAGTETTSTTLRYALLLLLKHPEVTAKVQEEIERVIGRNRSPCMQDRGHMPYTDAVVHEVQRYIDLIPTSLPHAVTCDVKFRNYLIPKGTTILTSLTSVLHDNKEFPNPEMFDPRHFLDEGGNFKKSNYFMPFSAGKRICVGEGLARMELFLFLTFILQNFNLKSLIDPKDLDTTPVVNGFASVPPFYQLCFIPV
# Procedure, shortened: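 P450-Glo CYP2C19 screening system; proluciferin substrate; DMSO compound stocks; 10 min RT preincubation; NADPH regeneration, 1 h at 37C; luciferin detection reagent, 20 min RT; luminescence as RLU.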
# [9] = biological target: Cytochrome P450 2C9 (Homo sapiens) (UniProt P11712); assay: Cytochrome P450 Family 2 Subfamily C Member 9 (CYP2C9) small molecule antagonists: luciferase reporter qHTS assay (AID 1671198); also: nearly all actives have a fitted effect of over 50% in size; also: potency is read from the fitted curve at half-maximal effect
# Chain of Cytochrome P450 2C9 (Homo sapiens) (P11712 whole entry, looked up): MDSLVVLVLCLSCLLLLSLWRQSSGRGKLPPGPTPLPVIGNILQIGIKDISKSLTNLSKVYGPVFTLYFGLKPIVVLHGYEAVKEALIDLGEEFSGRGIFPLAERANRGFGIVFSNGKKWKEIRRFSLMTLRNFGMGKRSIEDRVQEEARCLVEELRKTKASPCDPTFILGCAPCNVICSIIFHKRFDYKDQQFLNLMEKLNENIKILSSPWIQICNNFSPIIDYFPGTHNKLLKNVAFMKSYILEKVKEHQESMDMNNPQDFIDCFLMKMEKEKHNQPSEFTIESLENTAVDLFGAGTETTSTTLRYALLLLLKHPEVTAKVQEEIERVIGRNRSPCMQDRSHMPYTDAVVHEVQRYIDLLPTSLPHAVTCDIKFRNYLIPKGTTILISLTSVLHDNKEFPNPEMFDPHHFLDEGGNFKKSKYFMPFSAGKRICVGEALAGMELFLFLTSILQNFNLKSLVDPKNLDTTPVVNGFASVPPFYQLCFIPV
# Procedure, shortened: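 CYP2C9 activity was measured with a P450-Glo proluciferin substrate. Enzyme–substrate mix was held with compound for 10 min at room temperature, then NADPH regeneration solution was added for 1 h at 37C. Luciferin product was read as luminescence.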
# [10] = biological target: Voltage-gated inwardly rectifying potassium channel KCNH2 (Homo sapiens) (UniProt Q12809); assay: Human Ether-a-go-go-Related Gene (hERG) channel small molecule antagonists: fluorescence cell-based qHTS assay (AID 1671200);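 also: hERG-expressing U2OS cells given a thallium stimulus after FluxOR II dye loading; series mostly up to about 77 µM; nearly all actives have a fitted effect of over 50% in size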
# Chain of Voltage-gated inwardly rectifying potassium channel KCNH2 (Homo sapiens) (Q12809 whole entry, looked up): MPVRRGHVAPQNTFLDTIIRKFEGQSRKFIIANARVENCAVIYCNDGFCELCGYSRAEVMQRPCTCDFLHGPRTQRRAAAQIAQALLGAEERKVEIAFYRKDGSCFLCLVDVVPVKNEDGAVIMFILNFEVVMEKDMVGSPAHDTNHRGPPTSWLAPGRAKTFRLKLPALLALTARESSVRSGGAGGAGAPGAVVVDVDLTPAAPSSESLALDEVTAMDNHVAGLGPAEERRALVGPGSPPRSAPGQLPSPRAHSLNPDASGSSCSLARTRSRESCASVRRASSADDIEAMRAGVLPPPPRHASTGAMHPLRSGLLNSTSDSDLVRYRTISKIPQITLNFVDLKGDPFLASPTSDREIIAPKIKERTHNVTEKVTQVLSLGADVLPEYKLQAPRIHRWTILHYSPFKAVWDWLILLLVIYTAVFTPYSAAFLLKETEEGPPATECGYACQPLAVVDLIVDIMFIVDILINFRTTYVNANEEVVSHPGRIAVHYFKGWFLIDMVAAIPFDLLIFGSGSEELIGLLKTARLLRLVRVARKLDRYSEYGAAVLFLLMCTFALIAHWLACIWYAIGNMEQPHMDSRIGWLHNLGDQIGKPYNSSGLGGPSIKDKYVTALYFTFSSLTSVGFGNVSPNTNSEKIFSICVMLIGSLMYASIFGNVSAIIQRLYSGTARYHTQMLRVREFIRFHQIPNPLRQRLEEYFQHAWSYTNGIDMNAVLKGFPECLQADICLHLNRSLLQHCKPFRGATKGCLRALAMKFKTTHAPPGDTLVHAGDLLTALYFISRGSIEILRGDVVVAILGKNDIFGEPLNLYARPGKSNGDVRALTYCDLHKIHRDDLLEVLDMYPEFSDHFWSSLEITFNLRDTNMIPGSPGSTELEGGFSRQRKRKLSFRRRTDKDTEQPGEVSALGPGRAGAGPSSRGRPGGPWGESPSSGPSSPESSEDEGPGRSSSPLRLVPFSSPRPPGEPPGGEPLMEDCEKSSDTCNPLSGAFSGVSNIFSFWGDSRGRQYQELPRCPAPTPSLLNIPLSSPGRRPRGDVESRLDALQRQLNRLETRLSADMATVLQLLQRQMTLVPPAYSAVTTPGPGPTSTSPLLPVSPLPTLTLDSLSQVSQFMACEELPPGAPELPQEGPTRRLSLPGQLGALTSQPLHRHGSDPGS
# Procedure, shortened: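 Channel function was assessed by thallium flux. Cells seeded the previous day and kept at 37 C took up FluxOR II dye over 1 h in the dark at room temperature, then sat another 10 min before stimulation.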
# [11] = biological target: Cytochrome P450 3A4 (Homo sapiens) (UniProt P08684); assay: Cytochrome P450 Family 3 Subfamily A Member 4 (CYP3A4) small molecule antagonists: luciferase reporter qHTS assay (AID 1671201); also: nearly all actives have a fitted effect of over 50% in size; also: potency is read from the fitted curve at half-maximal effect
# Chain of Cytochrome P450 3A4 (Homo sapiens) (P08684 whole entry, looked up): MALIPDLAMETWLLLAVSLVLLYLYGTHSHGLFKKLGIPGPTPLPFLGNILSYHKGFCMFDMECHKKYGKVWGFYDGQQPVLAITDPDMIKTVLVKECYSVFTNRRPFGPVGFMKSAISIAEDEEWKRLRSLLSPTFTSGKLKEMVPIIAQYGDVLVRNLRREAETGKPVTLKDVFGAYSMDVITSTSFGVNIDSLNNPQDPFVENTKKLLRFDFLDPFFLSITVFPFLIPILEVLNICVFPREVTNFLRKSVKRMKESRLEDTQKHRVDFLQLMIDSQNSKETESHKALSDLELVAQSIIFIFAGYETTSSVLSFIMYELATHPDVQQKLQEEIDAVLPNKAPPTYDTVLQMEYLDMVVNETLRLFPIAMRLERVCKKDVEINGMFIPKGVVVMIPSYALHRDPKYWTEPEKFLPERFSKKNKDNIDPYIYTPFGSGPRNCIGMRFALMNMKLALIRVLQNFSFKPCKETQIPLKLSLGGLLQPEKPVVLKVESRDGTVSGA
# Procedure, shortened: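 Compounds in DMSO were pin-transferred onto CYP3A4 enzyme-substrate mix and held 10 min at room temperature. NADPH regenerating solution started the reaction for 1 h; luciferin detection reagent stopped it, and luminescence was read after 20 min.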
# [12] = biological target: Cytochrome P450 1A2 (Homo sapiens) (UniProt P05177); assay: Cytochrome P450 Family 1 Subfamily A Member 2 (CYP1A2) small molecule antagonists: luciferase reporter qHTS assay (AID 1671199); also: nearly all actives have a fitted effect of over 50% in size; also: potency is read from the fitted curve at half-maximal effect
# Chain of Cytochrome P450 1A2 (Homo sapiens) (P05177 whole entry, looked up): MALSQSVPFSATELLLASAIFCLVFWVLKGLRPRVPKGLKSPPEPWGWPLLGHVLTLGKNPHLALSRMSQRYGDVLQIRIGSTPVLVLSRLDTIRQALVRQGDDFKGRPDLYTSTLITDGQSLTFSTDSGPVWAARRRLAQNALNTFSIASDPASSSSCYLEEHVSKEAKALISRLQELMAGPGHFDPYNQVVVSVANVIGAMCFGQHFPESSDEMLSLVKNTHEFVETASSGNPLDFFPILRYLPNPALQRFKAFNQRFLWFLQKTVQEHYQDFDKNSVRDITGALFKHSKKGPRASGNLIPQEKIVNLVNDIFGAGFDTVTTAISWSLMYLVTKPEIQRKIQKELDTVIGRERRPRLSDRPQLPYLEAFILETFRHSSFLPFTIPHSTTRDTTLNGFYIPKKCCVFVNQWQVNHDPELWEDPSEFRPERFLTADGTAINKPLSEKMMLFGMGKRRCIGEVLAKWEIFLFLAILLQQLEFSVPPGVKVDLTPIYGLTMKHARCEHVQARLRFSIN
# Procedure, shortened: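 P450-Glo CYP1A2, 1536-well qHTS: enzyme/proluciferin substrate + cpd (DMSO), 10 min RT; NADPH regen, 1 h RT; detection reagent, 20 min; luminescence, RLU.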
# [13] = biological target: Nuclear receptor subfamily 1 group I member 2 (Rattus norvegicus) (UniProt Q9R1A7); assay: Rat pregnane X receptor (rPXR) activation by small molecules, qHTS assay (AID 1346983); details: rPXR luciferase reporter cells, One-Glo luminescence, 24 h; max activation: stronger effect = higher value; also: nearly all actives have a fitted effect of over 20% in size
# Chain of Nuclear receptor subfamily 1 group I member 2 (Rattus norvegicus) (Q9R1A7 whole entry, looked up): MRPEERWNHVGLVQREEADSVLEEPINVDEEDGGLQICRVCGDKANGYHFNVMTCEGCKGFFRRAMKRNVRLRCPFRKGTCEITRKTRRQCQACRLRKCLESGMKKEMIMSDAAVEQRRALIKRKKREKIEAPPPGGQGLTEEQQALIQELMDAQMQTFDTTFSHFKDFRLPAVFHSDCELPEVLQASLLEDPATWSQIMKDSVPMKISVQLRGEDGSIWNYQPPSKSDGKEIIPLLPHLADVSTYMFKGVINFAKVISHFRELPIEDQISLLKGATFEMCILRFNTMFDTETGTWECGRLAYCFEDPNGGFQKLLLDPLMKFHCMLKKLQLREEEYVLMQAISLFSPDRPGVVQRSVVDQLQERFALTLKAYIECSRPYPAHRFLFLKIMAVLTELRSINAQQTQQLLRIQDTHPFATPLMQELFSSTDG
# Procedure, shortened: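 Cell-based rPXR luciferase reporter assay, 2,000 cells per well, rested 5hr at 37 C before compound addition in DMSO, then 24 hr at 37 C. One-Glo reagent was added and luminescence read after 30 min at room temperature.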
# [14] = biological target: Nuclear receptor subfamily 1 group I member 2 (Homo sapiens) (UniProt O75469); assay: CYP3A4 induction through human pregnane X receptor (PXR) by small molecules, qHTS assay (AID 1346984); also: nearly all actives have a fitted effect of over 40% in size; also: potency is read from the fitted curve at half-maximal effect
# Procedure, shortened: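 Luminescence readout: luciferase signal after One-Glo (30 min, room temperature), following 3 h at 37C with 3uM final Luciferin-IPA P450 substrate. Cells were DPX-2 (HepG2, PXR/CYP3A4-luc co-transfected) dosed for 24 h.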
# [15] = biological target: Nuclear receptor subfamily 1 group I member 2 (Homo sapiens) (UniProt O75469); assay: Human pregnane X receptor (PXR) activation by small molecules, qHTS assay (AID 1346985); also: nearly all actives have a fitted effect of over 40% in size
# Procedure, shortened: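 DPX-2 cells (HepG2 co-transfected with a PXR response element and a CYP3A4-promoter luciferase construct) were seeded at 2,000 per well, rested 5 hr at 37C, then exposed to DMSO-dissolved compounds for 24 hr. Activation was read as luciferase luminescence.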
Compound,Potency [1],Potency [2],Potency [3],Potency [4],Potency [5],Potency [6],Potency [7],Potency [8],Potency [9],Potency [10],Potency [11],Potency [12],max activation [13],Potency [14],outcome [15]
NS(=O)(=O)c1cc2c(cc1Cl)NCNS2(=O)=O,inactive,inactive,inactive,inactive,inactive,inactive,inactive,62.3 µM (active) and inactive,inactive,inactive,inactive,–,–,–,–
CCCCC(CC)C(=O)O (centres undefined),inactive,inactive,inactive,inactive,–,inactive,inactive,inactive,inactive and 71 µM (active),inactive,inactive,inactive,–,–,–
CS(=O)(=O)OCCCCOS(C)(=O)=O,inactive,inactive,inactive,inactive,–,inactive,35.7 µM (active),56.6 µM (active) and inactive,inactive,inactive,inactive,inactive,-4.1% (inactive),inactive,inactive
OC[C@H]1O[C@H](O[C@]2(CCl)O[C@H](CCl)[C@@H](O)[C@@H]2O)[C@H](O)[C@@H](O)[C@H]1Cl,inactive,inactive,inactive,inactive,–,inactive,inactive,inactive,inactive,inactive,inactive,inactive,–,–,–
CCCCOC(=O)c1ccc(O)cc1,inactive,inactive,31 µM (active) and inactive,inactive,–,69.4 µM (active) and inactive,inactive,28.6 µM (active) and 35.6 µM (active) and 15.5 µM (active),32.1 µM (active) and 28.3 µM (active) and 17.4 µM (active),inactive,inactive,4.54 µM (active) and 6.33 µM (active) and 4.36 µM (active),–,–,–
F[B-](F)(F)F,inactive,inactive,inactive,inactive,–,inactive,inactive,73.9 µM (active) and inactive and 79.6 µM (active),inactive,inactive,inactive and 40.5 µM (active),inactive and 40.5 µM (active),–,–,–
CN1CCC[C@H]1c1cccnc1,inactive,inactive,inactive,inactive,–,inactive,35.3 µM (active) and inactive,inactive,–,inactive,–,inactive,–,–,–
NS(=O)(=O)O,inactive,inactive,inactive,inactive,inactive,inactive,inactive,73.7 µM (active) and inactive,inactive,inactive,inactive,inactive,–,–,–
Nc1c(N=Nc2ccc(-c3ccc(N=Nc4cc(S(=O)(=O)O)c5ccccc5c4N)cc3)cc2)cc(S(=O)(=O)O)c2ccccc12,8.63 µM (active),inactive,12.2 µM (active),inactive,–,inactive,35.6 µM (active),71 µM (active),31.7 µM (active),–,–,63.3 µM (active),-6.72% (inactive),22.4 µM (active),inactive
CCCc1cc(=O)[nH]c(=S)[nH]1,inactive,inactive,inactive,inactive,–,inactive,inactive,inactive,inactive,inactive,inactive,inactive,-3.01% (inactive),inactive,inactive
O=C1OC2(c3ccccc31)c1cc(Br)c(O)c(Br)c1Oc1c2cc(Br)c(O)c1Br,4.93 µM (active) and 9.96 µM (active) and 13.3 µM (active),inactive,6.2 µM (active) and 22.3 µM (active) and 11.9 µM (active),inactive,–,inactive,inactive,20.3 µM (active) and inactive,5.1 µM (active) and 9.19 µM (active) and 7.76 µM (active),inactive,inactive,29.1 µM (active),-7.26% (inactive),inactive,inactive
O=C(O)c1ccccc1,inactive,inactive,inactive,inactive,–,inactive,37.4 µM (active) and inactive,33.3 µM (active) and 3.47 µM (active) and inactive,inactive,inactive,inactive,37.4 µM (active) and inactive,–,–,–
CC(O)(P(=O)(O)O)P(=O)(O)O,inactive,inactive,inactive,inactive,–,inactive,inactive,inactive,inactive,inactive,inactive,–,-1.65% (inactive),inactive,inactive
